Source: PubChem BioAssay (several laboratories)
D1 mod = D1 dopamine receptor (human) allosteric modulation. P21728. B-score at 10 µM. 5.9% of 58,000 active. HEK293 D1, CRE-luciferase, dopamine EC30 potentiation; actives deviate in either direction;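 active means luminescence count or its row- and column-corrected plate score outside the 99.7% band of the plate's sample wells, on either side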
PKA kinase inh = inhibitors of human protein kinase A. P17612. PKA Kemptide phosphorylation, Kinase-Glo ATP luminescence. inhibition, % at 6 µM. 0.1% of 65,000 active;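 active means inhibition above the screen-wide mean inhibition plus 3 SD, cut at about 21% in these data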
hDAT+cocaine = modulates human dopamine transporter uptake under cocaine; Q01959; 1.3% of 110,000 active; LLC-PK1 hDAT cells, [14C]-dopamine uptake with cocaine IC80; actives deviate in either direction; B-score at 10 µM;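 active means Z score or B-score, a plate-position-corrected score, falls beyond the plate's 99.7% confidence bounds, in either direction; inactive means both scores lie inside the 99.7% bounds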
ROCK2 inh = blocks human Rho kinase 2 activity; purified ROCK2, Kinase-Glo ATP depletion luminescence; 0.35% of 60,000 active; inhibition, % at 6 µM; O75116; AID 604;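 active means inhibition above the screen-wide mean inhibition plus 3 SD, cut at about 18% in these data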
JNK3 blocker = inhibitors of human JNK3 kinase; P53779; purified JNK3 kinase activity, HTS; inhibition, % at 8 µM; 0.61% of 60,000 active; in the data active means inhibition above about 17%
Target sequence (P53779 whole entry, looked up): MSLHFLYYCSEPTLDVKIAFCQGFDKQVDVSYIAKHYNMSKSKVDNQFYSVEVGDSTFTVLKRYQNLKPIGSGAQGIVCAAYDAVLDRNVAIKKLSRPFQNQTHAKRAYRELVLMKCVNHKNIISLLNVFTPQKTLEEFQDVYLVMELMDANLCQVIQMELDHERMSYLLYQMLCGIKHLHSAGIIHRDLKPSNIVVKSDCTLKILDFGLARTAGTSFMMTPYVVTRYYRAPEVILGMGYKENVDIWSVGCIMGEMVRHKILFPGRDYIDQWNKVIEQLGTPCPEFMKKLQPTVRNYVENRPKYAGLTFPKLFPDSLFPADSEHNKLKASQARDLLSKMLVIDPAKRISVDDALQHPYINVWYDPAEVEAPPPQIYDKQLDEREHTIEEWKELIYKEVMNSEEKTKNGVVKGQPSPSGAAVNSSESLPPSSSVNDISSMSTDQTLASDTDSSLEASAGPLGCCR
D1 mod confirm = D1 receptor (human) allosteric modulation, confirmed | shares compounds with D1 mod | HEK293 D1 CRE-luciferase, dopamine EC30 potentiation; active compounds read high | luminescence at 10 µM | 88% of 2,200 active | AID 642;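 active means luminescence in either of two replicates above the same-plate mean plus 3 SD of the low-dose dopamine control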
D1 no dopamine = activates D1 CRE-luciferase signal without dopamine present; shares compounds with D1 mod; HEK293 D1 CRE-luciferase, luminescence, no dopamine; active compounds read high; luminescence at 10 µM; 0.8% of 1,900 active; AID 646; in the data active means luminescence above about 3900
Isoprot counter = counter-screen for D1 modulators: isoproterenol response in HEK293 cells. shares compounds with D1 mod. HEK293 D1 CRE-luciferase, isoproterenol EC30 counter-screen. calls only at 10 µM. 63% of 2,200 active. AID 647;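 active means luminescence in either replicate above plate mean of wells with a partly effective reference agonist dose plus 3 SD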;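 further: isoproterenol raises cAMP through native beta-adrenoceptor Gs so signal bypasses D1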
Of the large screens only hits and unclear results are named; the others gave an inactive call (follow-up assays come after a bar, where shown). This is one part of a sample in which hits are shown more often than they occur.

O=C(CN(Cc1ccco1)C(=O)CCC(=O)Nc1ccccn1)NCCc1ccccc1	none
O=C(NC(Cc1ccccc1)C(=O)OCC(=O)N1CCc2ccccc21)c1ccco1 (configuration not stated)	D1 mod 3.1 | D1 mod confirm inactive | D1 no dopamine inactive | Isoprot counter inactive
N#Cc1nc(-c2cccs2)oc1NCc1ccccc1Cl	none (no result: D1 mod, hDAT+cocaine)
COc1ccc2c(c1)OC13CCCCC1C2C(C(=O)c1ccccc1)C(=O)N3 (configuration not stated)	none (no result: D1 mod, PKA kinase inh, ROCK2 inh, JNK3 blocker)
Cc1csc(NC(=O)c2cc3c(s2)CCC3)n1	D1 mod -5.6 (no result: ROCK2 inh, JNK3 blocker)
Cn1c(C(=O)N2CCCc3ccccc32)cc2sccc21	none
CC(=O)n1cc([C@@H]2C=C(C(=O)N3CCOCC3)O[C@H](OCCCCO)C2)c2ccccc21	none (no result: D1 mod, PKA kinase inh, ROCK2 inh, JNK3 blocker)
O=C(NCCCN1CCN(c2ccccc2F)CC1)C1CCN(S(=O)(=O)N2CCOCC2)CC1	D1 mod 14 | D1 mod confirm 15768 | D1 no dopamine 10072 | Isoprot counter active
Cc1cc(C)cc(OCC(=O)Nc2cccc(-c3nnc(-c4ccco4)o3)c2)c1	D1 mod -3.4
COCc1cc(C)nc2sc(C(=O)N3CCN(c4ccccc4)CC3)c(N)c12	D1 mod 4.6 | D1 mod confirm 8080 | D1 no dopamine inactive | Isoprot counter inactive
COC(=O)c1nc2n(n1)C(c1ccc(OC)c(OC)c1)C(C(=O)OC1CCCCC1)=C(C)N2 (configuration not stated)	D1 mod 3.3 (no result: ROCK2 inh, JNK3 blocker) | D1 mod confirm 7744 | Isoprot counter inactive
O=C1CCCN1CC(O)CS(=O)(=O)c1ccc(Cl)cc1 (configuration not stated)	none (no result: D1 mod, PKA kinase inh, ROCK2 inh, JNK3 blocker)
CN1C(C(=O)NCc2cccc(C(F)(F)F)c2)CC2Cn3c(nc4cc5ccccc5cc43)C21 (configuration not stated)	hDAT+cocaine 1.5 (no result: D1 mod, PKA kinase inh, ROCK2 inh, JNK3 blocker)
O=C1CC(C(=O)N2CCN(c3ccc(F)cc3)CC2)CN1CCc1ccccc1 (configuration not stated)	none
CC(O)CNc1ncnc2nc[nH]c12 (configuration not stated)	none (no result: ROCK2 inh, JNK3 blocker)
COc1cccc(C(=O)N(Cc2ccc3c(c2)OCO3)Cc2nc3ccccc3c(=O)[nH]2)c1	none
c1ccc(-c2c(-c3ccccc3)n(Cc3ccco3)c3ncnc(NCCCn4ccnc4)c23)cc1	none (no result: D1 mod, PKA kinase inh, ROCK2 inh, JNK3 blocker)
CCCc1nc2oc3c(NCc4ccccn4)ncnc3c2c2c1COC(C)(C)C2	D1 mod 16 (no result: hDAT+cocaine) | D1 mod confirm 19424 | Isoprot counter active
CCCSc1nc2c(cnn2-c2ccccc2)c(=O)[nH]1	D1 mod 11 | D1 mod confirm 17784 | D1 no dopamine inactive | Isoprot counter active
CCOC(=O)c1sc2ccc(S(=O)(=O)N3CCOCC3)cc2c1N	D1 mod 6.7 (no result: ROCK2 inh, JNK3 blocker) | D1 mod confirm inactive | Isoprot counter active
CC(=O)c1sc(NC(=O)c2ccccc2F)nc1C	D1 mod -5.1
N#Cc1nc(-c2ccco2)oc1NCc1ccco1	D1 mod 9.5 | D1 mod confirm 13820 | D1 no dopamine inactive | Isoprot counter active
Cc1ccc(C(C(=O)NC(C)(C)C)N(CC2CCCO2)C(=O)Cn2nnc(-c3ccc(C)o3)n2)cc1 (configuration not stated)	D1 mod -4.2
Cc1sc2nc(C(C)C)oc(=O)c2c1C	none (no result: D1 mod, PKA kinase inh, ROCK2 inh, JNK3 blocker)
Cc1cc(C)n(-c2nnc3n2N=C(c2c[nH]c4ccccc24)CS3)n1	D1 mod 9.8 | D1 mod confirm 10564 | D1 no dopamine inactive | Isoprot counter active
COCc1cc(C)nc2sc(C(=O)N3CCCCC3)c(N)c12	none (no result: D1 mod, PKA kinase inh, ROCK2 inh, JNK3 blocker)
CCOC(=O)c1sc2ccc(S(=O)(=O)N3CCCCC3)cc2c1N	none (no result: ROCK2 inh, JNK3 blocker)
CCCCn1nnc(NC(=O)COc2cc(C)ccc2C(C)C)n1	none
O=C1NC(=S)SC1=C1CCCCCC1	none
COc1ccc(-c2cc(C(=O)NCc3ccccc3)no2)cc1OC	D1 mod 4.6 | D1 mod confirm 10196 | Isoprot counter active
C=CCSc1nc2ccccc2c(=O)[nH]1	D1 mod 3 | D1 mod confirm 9580 | D1 no dopamine inactive | Isoprot counter inactive
NCCCC[C@H]1CNC(=O)C(=O)N1CCc1cccc2ccccc12	none (no result: D1 mod, PKA kinase inh, ROCK2 inh, JNK3 blocker)
